system: HepG2; assay: GSK_TCMDC: Percent inhibition of human HepG2 cell line. Test compounds present at 10uM.; format: functional

Row | Structure (SMILES) | Inhibition [%]
1 | COc1csc2cc(Br)ccc12 | 6
2 | Cl.Oc1cccc(Nc2ccnc3cc(-c4ccccn4)ccc23)c1 | 24
3 | Cl.FC(F)(F)c1ccc2c(NCCNc3ccnc4cc(C(F)(F)F)ccc34)ccnc2c1 | 21
4 | COc1cc(F)c2ncc(Cl)c(C(O)CN3CCC(NC(=O)c4ccc5c(n4)NC(=O)CO5)CC3)c2c1.Cl (stereo not given) | 22
5 | CNS(=O)(=O)CCNCc1ccc(-c2ccc3ncnc(Nc4ccc(OCc5ccccc5)cc4)c3c2)o1 | 19
6 | CN1CCN(c2ccnc3ccc(NC(=O)Nc4ccc5c(c4)CCC5=O)cc23)CC1 | 8
7 | Nc1ccc(-c2ccc3ccnc(N)c3c2)cc1 | 38
8 | CCNC(=O)Nc1ccc(N(C)c2ccnc(NC3CC3)n2)cc1 | 21
9 | CCOc1cc(CC)ccc1C1CCN(CCN2CCC(NC(=O)c3ccc(-c4ccc(C#N)cc4)cc3)CC2)CC1 | 32
10 | Oc1ccc(Cl)cc1Nc1nc(C(F)(F)F)nc2ccccc12 | 16
11 | N#Cc1ccc(N(CCOc2ccc(Cl)c(Cl)c2)Cc2ccccc2C(F)(F)F)cc1C(F)(F)F | 13
12 | COc1ccc(NC(=O)[C@H](CC(C)C)Nc2cc(C)nc(NCc3cccc(C)c3)n2)cc1.O=C(O)C(F)(F)F | 24
13 | Cn1c(Sc2ncnc3sccc23)nc2ccccc21 | 0
14 | CCc1ccc(O)c(-c2cc(C(=O)Nc3cccnc3)[nH]n2)c1 | 0
15 | CN1CCN(c2cccc(-c3nnc(-c4ccc(OCC(=O)NCc5cccc(C(F)(F)F)c5)c([N+](=O)[O-])c4)o3)c2)CC1 | 25
16 | Cc1ccccc1C1CCN(c2ccc(C(=O)NC3CC3)cn2)CC1.O=C(O)C(F)(F)F | 17
17 | COc1c(CNCCCCCCNCc2c(OC)c(OC)c3ccccc3c2OC)c(OC)c2ccccc2c1OC.CS(=O)(=O)O | 100
18 | O=C(O)C(F)(F)F.O=c1[nH]ccc2nc(N[C@@H]3CCNC3)nc(Nc3ccc4c(c3)S(=O)(=O)CC4)c12 | 0
19 | CC(Cc1ccc(NC(=O)c2ccc(NCCc3ccccc3)cc2)cc1)NCCc1cccc(Cl)c1.Cl (stereo not given) | 25
20 | C/C(=C\C(=O)NC1CC1)c1ccccc1OCc1ccccc1 | 3

Row | Structure (SMILES) | Inhibition [%]
21 | Cc1cccc2nc(-c3ccc(-c4ccc(NC(=O)Nc5ccc(F)c(F)c5F)cc4)cc3)[nH]c12 | 51
22 | Cc1cc(NCCC(=O)Nc2ccccc2)nc(NCCc2ccccc2)n1.O=C(O)C(F)(F)F | 0
23 | CCNC(=O)Nc1cccc(-c2cccc(-c3nc4cc(C(F)(F)F)ccc4[nH]3)c2)c1 | 50
24 | CCCC(C(CC1CCC(C)CC1)C(=O)NC(CCCNc1ncccn1)C(=O)Nc1nccs1)N(O)C=O (stereo not given) | 10
25 | CC(NCCc1cccc(Cl)c1)C(O)c1ccc(OCCCCCCOc2ccc(C(O)C(C)NCCc3cccc(Cl)c3)cc2)cc1 (stereo not given) | 96
26 | O=C(/C=C/c1cccc(OC(F)(F)F)c1)NCCCCCN1CCC(c2c[nH]c3ccccc23)CC1 | 27
27 | Cc1[nH]c2ccc(-c3ccccc3)cc2c(=O)c1Br | 0
28 | CC1CCN(C(=O)[C@H](Cc2c[nH]c3ccccc23)NS(=O)(=O)c2ccc(Cl)cc2)CC1 | 0
29 | Cc1cccc2nc(-c3cccc(-c4ccc(C(=O)NCc5nccn5C)cc4)c3)[nH]c12 | 18
30 | COc1cccc(C=CC(=O)N(CCN)Cc2ccccc2)c1.O=C(O)C(=O)O | 0
31 | Cc1cc(=NN=CC=Cc2ccccc2)c2ccc(F)cc2[nH]1 | 14
32 | COc1ccc(CNC2Cc3ccccc3C2)cc1-c1ccc(S(=O)(=O)NCCN2CCCC2)s1.O=C(O)C(F)(F)F | 89
33 | COc1ccc(CN2CCCN(Cc3cccc(NC(=O)c4ccc5ccccc5c4)c3)CC2)cc1.O=C(O)C(F)(F)F | 27
34 | O=C(N[C@@H](CC1CCCCC1)C(=O)NC1CCCc2ccccc21)c1ccc(O)c(-c2ccc(Cl)c(Cl)c2)c1 (stereo not given in full) | 1
35 | Cc1cccc2nc(C3CCN(CC4CCN(C(=O)/C=C/c5ccc(Cl)c(Cl)c5)CC4)CC3)[nH]c12 | 46
36 | O=C(/C=C/c1cccc(C(F)(F)F)c1)NCCCCCN1CCC(c2c[nH]c3ccccc23)CC1 | 70
37 | Cn1cc(CN2CCCC(COC(c3ccccc3)c3ccccc3)C2)cn1 (stereo not given) | 24
38 | CC(=O)Nc1ccc2[nH]cc(C3CCN(CCC4CCN(C(=O)/C=C/c5ccc(Cl)c(Cl)c5)CC4)CC3)c2c1 | 13
39 | Cl.NCC1(c2nc(-c3ccc(Cl)c(O)c3)c(-c3ccncc3)[nH]2)CCCCC1 | 48
40 | COc1cccc(-c2csc(C(=O)NCC3CCN(Cc4ccc(C(C)C)cc4)C3)c2)c1.O=C(O)C(F)(F)F (stereo not given) | 35
